The structures appear in SMILES notation. Inconclusive results are not listed. Some compounds were tested as several samples or in several runs, with calls that do not always agree. The source made the active and inactive calls. How the source made its calls: active means hit-call score of the fitted dose curve at least 0.9, where 1 is the maximum; inconclusive means response in the unintended direction; inactive means score below 0.9.

Usually AC50 stands for the concentration giving half of the maximal activity seen.

Read-out in this assay: HMG-CoA synthase (HMGCS2), HMGCS2 (gene 3158)
Kind of assay: CLD_HMGCS2_48hr: CellzDirect (CLD) Gene Expression Assay for HMG-CoA synthase (HMGCS2) at 48 hours (AID 2283711). How it is done:
CLD_48hr is a cell-based, multiplexed-readout assay that uses hepatocyte, a human liver primary cell, with measurements taken at 48 hours after chemical dosing in a 96-well plate.CLD_HMGCS2_48hr is one of 16 assay component(s) measured or calculated from the CLD_48hr assay. It is designed to make measurements of mRNA induction, a form of inducible reporter, as detected with chemiluminescence signals by Quantitative Nuclease Protection Assay (qNPA) technology.Data from the assay component CLD_HMGCS2_48hr was analyzed at the endpoint, CLD_HMGCS2_48hr, in the positive analysis fitting direction relative to DMSO as the negative control and baseline of activity. Using a type of inducible reporter, gain-of-signal activity can be used to understand changes in the reporter gene as they relate to the gene HMGCS2. Furthermore, this assay endpoint can be referred to as a primary readout. To generalize the intended target to other relatable targets, this assay endpoint is annotated to the lyase intended target family, where subfamily is HMG-CoA synthase.
Human hepatocyte cultures were treated daily for two consecutive days with fresh dosing solutions containing appropriate concentrations of the 320 ToxCast chemicals (chemical identities were blinded to CellzDirect and other ToxCast collaborators), vehicle control (0.2% DMSO), and positive control inducers as summarized in Table 1. Due to the large number of treatment groups and chemicals examined, the ToxCast chemicals were divided into two groups (spanning two independent cultures of hepatocytes from separate donor preparations (Hu778: ToxCast plates 1 and 2; Hu776: ToxCast plates 3 and 4). Each preparation of human hepatocyte cultures was treated with respective vehicle control, medium only control, set of six positive controls/reference chemicals for the five hepatic receptor pathways, and a subset of eight of the ToxCast chemicals (indoxacarb, pyrithiobac-sodium, norflurazon, cyhalofop-butyl, methomyl, thiram, acetochlor, and propiconazole). These replicate data, coupled with internal replicates designed within the blinded ToxCast chemical library, provided additional data to evaluate interindividual differences between hepatocyte preparations and their potential impact on chemical profiles.Cell morphology and integrity were evaluated using phase-contrast microscopy as an indicator of hepatocyte cell health (Tyson & Green, 1987). Cultures for each treatment group (i.e., media, vehicle [0.2% DMSO], positive control inducers [multiple concentrations], and the ToxCast chemicals [multiple concentrations]) were observed and cell morphology was assessed relative to vehicle control cultures at each harvest time point (0, 6, 24, or 48 h). […] Images were evaluated at the conclusion of the study to assess changes in cell integrity and account for the effects of chemical exposure on uncharacteristic changes in concentration-dependent gene expression profiles. The results from these determinations of apparent cytotoxicity were annotated (yes/no) alongside the corresponding qNPA data for reference.At the conclusion of each treatment period, hepatocyte cultures (96-well) were washed with 1 volume of HBSS, lysed by addition of 25 ul ArrayPlate lysis buffer (HTG, Tucson, AZ), and 70 ul/well of Denaturation Oil, denatured by incubation at 95C for 10 min, and frozen at approximately -70C until analysis by nuclease protection assay (qNPA) (Roberts et al., 2007). For qNPA analysis, cell lysates were thawed at 50C for approximately 30 min, qNPA probes were added, and samples were incubated at 95C for 10 min to begin the detection process by denaturing the target RNA, dissociating the duplexes and secondary structure hybridization. At the conclusion of the hybridization period, S1 nuclease reagent was added to each sample to digest all nonprotected nucleotides at 50C for 60-90 min. […]
Consider `N#CC(CCc1ccc(Cl)cc1)(Cn1cncn1)c1ccccc1` (centres undefined), for which the outcome was inactive.

For `O=C(O)COc1nc(Cl)c(Cl)cc1Cl`, the compound was called inactive.

In the case of `COC(=O)C(C)Oc1ccc(Oc2ccc(Cl)cc2Cl)cc1` (centres undefined), the AC50 was 35.6 µM (active) and the compound was classed as inactive.

For the compound `COC(=O)c1ccccc1C(=O)OC`, the compound was called inactive.

With `CCON=C(CC)C1=C(O)CC(c2c(C)cc(C)cc2C)CC1=O` (centres undefined), the compound was classed as inactive.

As to `COc1nc(C)nc(NC(=O)NS(=O)(=O)c2ccccc2CCC(F)(F)F)n1`, the compound was classed as inactive.

For `C=CCC1=C(C)C(OC(=O)C2C(C=C(C)C)C2(C)C)CC1=O` (centres undefined), the compound was called inactive.

Consider `CC(Oc1ccc(Cl)cc1Cl)C(=O)O` (centres undefined), for which the compound was called inactive.

In the case of `C#CCOS(=O)OC1CCCCC1Oc1ccc(C(C)(C)C)cc1` (centres undefined), the result was inactive.

For the compound `O=C(O)c1nc(Cl)ccc1Cl`, the result was inactive.

For `CC(C)(C)c1ccc(CSc2cnn(C(C)(C)C)c(=O)c2Cl)cc1`, the result was inactive.

Take `CC1COC(Cn2cncn2)(c2ccc(Oc3ccc(Cl)cc3)cc2Cl)O1` (centres undefined): the call was inactive.

On to `COC(=O)N(OC)c1ccccc1COc1ccn(-c2ccc(Cl)cc2)n1`, for which the result was inactive.

For `CCOP(=S)(OCC)SCn1c(=O)oc2cc(Cl)ccc21`, the compound was called inactive.

For the compound `CCCCOC(=O)c1ccccc1C(=O)OCCCC`, the compound was classed as inactive.

Consider `COP(N)(=O)SC` (centres undefined), for which the call was inactive.

With `CS/C(C)=N/OC(=O)N(C)SN(C)C(=O)O/N=C(\C)SC`, the outcome was inactive.

As for `Cc1cc(Cl)ccc1OCC(=O)O`, the outcome was inactive.
